According to PubChem BioAssay (NCI):
This is part of a sample that, as a whole, favours compounds with a hit. Of some 83,000 tested, about 20% had one in any assay.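 Results are percent growth after 48 hours of single-concentration exposure. 100 means growth as in untreated cells, lower positive values show inhibition; negative values down to -100 show cell death.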 Values without a mark were called inactive. The source made the active and inactive calls. Rule for the calls: active = growth percent below 10; inactive = the rest.

Columns and labels:
Assay in all cases: NCI-60 one-dose screen, 48 h (100 = growth as untreated, 0 = no growth, -100 = all killed)
Details in all cases: 10 µM unless noted
DU-145 prostate = test system: DU-145 prostate
K-562 leukemia = test system: K-562 leukemia
MALME-3M melanoma = test system: MALME-3M melanoma
MDA-MB-231 breast = test system: MDA-MB-231 breast
RXF 393 renal = test system: RXF 393 renal
SF-268 CNS = test system: SF-268 CNS
SF-295 CNS = test system: SF-295 CNS
SF-539 CNS = test system: SF-539 CNS
UACC-257 melanoma = test system: UACC-257 melanoma
M14 melanoma = test system: M14 melanoma
HCT-15 colon = test system: HCT-15 colon
HT29 colon = test system: HT29 colon
SNB-75 CNS = test system: SNB-75 CNS
SNB-19 CNS = test system: SNB-19 CNS
U251 CNS = test system: U251 CNS
PC-3 prostate = test system: PC-3 prostate
SK-MEL-5 melanoma = test system: SK-MEL-5 melanoma
UACC-62 melanoma = test system: UACC-62 melanoma
LOX IMVI melanoma = test system: LOX IMVI melanoma
SK-MEL-28 melanoma = test system: SK-MEL-28 melanoma

Row | Compound | growth (DU-145 prostate) | growth (K-562 leukemia) | growth (MALME-3M melanoma) | growth (MDA-MB-231 breast) | growth (RXF 393 renal) | growth (SF-268 CNS) | growth (SF-295 CNS) | growth (SF-539 CNS) | growth (UACC-257 melanoma) | growth (M14 melanoma) | growth (HCT-15 colon) | growth (HT29 colon) | growth (SNB-75 CNS) | growth (SNB-19 CNS) | growth (U251 CNS) | growth (PC-3 prostate) | growth (SK-MEL-5 melanoma) | growth (UACC-62 melanoma) | growth (LOX IMVI melanoma) | growth (SK-MEL-28 melanoma)
1 | Cc1ccc(-c2nc(SCc3nc4cc(Cl)c(Cl)cc4[nH]3)[nH]c(=O)c2C#N)cc1 | 91.6% | 93.4% | 95.6% | 97.9% | 108% | 91.6% | 104% | 97.5% | 91.3% | 91.2% | 104% | 95.7% | 87.2% | 106% | 98.7% | 94% | 104% | 99.5% | 102% | 111%
2 | COc1cc(OC)c2sc(-c3ccc(-n4cncc4-c4cc(OC)c(OC)c(OC)c4)cc3)nc2c1 | 78.3% | 45.7% | 61.7% | 54.4% | 4.25% (active) | 61% | 60.6% | 62.1% | 59.8% | 69% | 41.3% | 44.5% | 82.9% | 49.7% | 43.1% | 34.4% | 20.9% | 43.8% | 57.7% | 73%
3 | Fc1ccc(Cn2cc(CSc3nc4ccccc4o3)nn2)cc1 | 108% | 95.3% | 107% | 97.1% | 105% | 95.4% | 97% | 100% | 105% | 97% | 104% | 99.8% | 92.2% | 92.5% | 105% | 98.3% | 110% | 84.3% | 107% | 98.9%
4 | COc1cccc(NCc2nnc(Nc3ccc(Cl)cc3)c3ccccc23)c1 | 8.3% (active) | 2.2% (active) | -22% (active) | -27.1% (active) | -11.6% (active) | 2.52% (active) | -22.6% (active) | -10.2% (active) | -39.7% (active) | -15.7% (active) | -18.1% (active) | -21% (active) | -6.06% (active) | 17.8% | -56.2% (active) | -13.6% (active) | -98.5% (active) | -29.2% (active) | -58.7% (active) | -16.1% (active)
5 | Cc1ccc(/C=C/C(=O)c2ccc(-n3cc(CN4CCN(c5cc6c(cc5F)c(=O)c(C(=O)O)cn6C5CC5)CC4)nn3)cc2)cc1 | 96.3% | 86% | 96% | 75.5% | 70.9% | 71.5% | 86.9% | 73.6% | 101% | 87.4% | 97.6% | 98.9% | 70.8% | 86.4% | 73.1% | 89.6% | 86.2% | 77.6% | 56.9% | 100%
6 | CN1CCN(C(=S)SCCCCOc2cc(=O)oc3ccccc23)CC1 | 90.6% | 64.3% | 93.3% | 89.1% | 99.5% | 87.7% | 77.7% | 98.9% | 85% | 103% | 88.3% | 78.5% | 93.8% | 94.7% | 87% | 72.7% | 69.5% | 73.9% | 93.9% | 109%
7 | COc1ccccc1C(=O)Nc1cccc(NC(=O)c2ccoc2C)c1 | 53.3% | 8.76% (active) | 60.4% | 59.4% | 50.1% | 48.2% | 29.8% | 27.2% | 33.3% | 13.1% | 28.7% | 6.04% (active) | 19.3% | 30.4% | 21.9% | 30.5% | 20.5% | 29.7% | 37.3% | 60.1%
8 | O=C(CN1CCCCCC1)Nc1nc2ccc(NCc3ccc(Cl)cc3)cc2s1 | 101% | 87.9% | 98.1% | 97.3% | 99.2% | 99.9% | 95.9% | 94.8% | 100% | 99.3% | 99.2% | 95.7% | 94.2% | 95.8% | 95.8% | 84.3% | 98.4% | 88.5% | 96.7% | 104%
9 | COc1ccc(/C=C/C(=O)c2cc(OC)c(OC)c(OC)c2)cc1OCC(=O)Nc1nc2ccc(OC(F)(F)F)cc2s1 | -30.3% (active) | 5.93% (active) | 26.8% | -16.1% (active) | -29.7% (active) | 9.91% (active) | 0.996% (active) | -58.4% (active) | 68.6% | 1.09% (active) | 11.7% | 20.1% | -33.1% (active) | 12.9% | -45.9% (active) | 33.4% | 2.06% (active) | 60% | -22.9% (active) | 36.4%
10 | COc1cc(/C=C2\CN(S(=O)(=O)c3ccccc3)C/C(=C\c3cc(CN4CCCCC4)c(O)c(OC)c3)C2=O)cc(CN2CCCCC2)c1O | -93% (active) | -9.62% (active) | -77.6% (active) | -67.8% (active) | -88.3% (active) | -20.7% (active) | 76.5% | -84.6% (active) | 83.8% | -75.2% (active) | -73.8% (active) | -66.7% (active) | -91.7% (active) | -30.1% (active) | -76.7% (active) | -36.3% (active) | -94.8% (active) | 71% | -87% (active) | -90.3% (active)
11 | CN1C(=O)/C(=C/c2ccc(C(=O)Nc3ncc(Cc4cccc(Cl)c4)s3)cc2)SC1=S | 66.3% | 55.1% | 67.9% | 77.4% | 64.4% | 61.7% | 31% | 67.5% | 79.8% | 17% | 35.3% | 61.1% | 73.6% | 73.5% | 65.2% | 73.3% | 25.7% | 20.4% | 22.7% | 63.4%
12 | N#Cc1c(-c2ccccc2)nc(SCc2nnc(-c3ccc(Cl)cc3)o2)[nH]c1=O | 108% | 84.1% | 88.9% | 103% | 106% | 100% | 89.5% | 104% | 94.7% | 92.1% | 101% | 94.1% | 93.9% | 100% | 81% | 61.5% | 99.5% | 98.5% | 94.1% | 110%
13 | c1nc2ccc(-c3cc4ccc5[nH]ncc5c4c4c3CCCC4)cc2[nH]1 | 62.5% | 27.8% | 28.8% | 81.6% | 62.6% | 71.1% | 67.9% | 48.7% | 59.1% | 7.72% (active) | 94.8% | 58% | 71.2% | 74.9% | 77.3% | 63.1% | 67.4% | 31.9% | 53.3% | 41.7%
14 | N=C(N)c1ccc(-c2ccc(-c3cc(Cl)cc(Cl)c3)s2)nc1 | 1.39% (active) | -4.72% (active) | 78.6% | 61.1% | 90.3% | 88.4% | 57.1% | 57.2% | 106% | 79.5% | -7.35% (active) | 13.2% | 105% | 64.5% | -36.1% (active) | 71.3% | 94% | 95.2% | -75.6% (active) | 108%
15 | CC1=C(C(=O)Nc2nc(-c3ccc(Cl)cc3)cs2)[C@H](c2ccc(O)cc2)NC(=O)N1 | 98% | 96.8% | 99.6% | 90.2% | 104% | 87.1% | 95.7% | 99.3% | 105% | 98.1% | 102% | 100% | 74.3% | 107% | 93.4% | 84.4% | 99.8% | 88.8% | 95.1% | 115%
